Laboratory results published in ChEMBL document CHEMBL3988442, “University of Dundee, Small-Polar-MMV Screening Library” (2021).
Potency and affinity values are given separately.

Molecular target: Protein translocase subunit SecA (Escherichia coli (strain K12)) (UniProt P10408)
Test: Assay to Identify E. coli SecA ATPase Inhibitors
Format: functional
Design: scale not given: direction of the effect not stated beside the values
Conditions: 30 µM

Sequence of Protein translocase subunit SecA (Escherichia coli (strain K12)) (P10408 whole entry): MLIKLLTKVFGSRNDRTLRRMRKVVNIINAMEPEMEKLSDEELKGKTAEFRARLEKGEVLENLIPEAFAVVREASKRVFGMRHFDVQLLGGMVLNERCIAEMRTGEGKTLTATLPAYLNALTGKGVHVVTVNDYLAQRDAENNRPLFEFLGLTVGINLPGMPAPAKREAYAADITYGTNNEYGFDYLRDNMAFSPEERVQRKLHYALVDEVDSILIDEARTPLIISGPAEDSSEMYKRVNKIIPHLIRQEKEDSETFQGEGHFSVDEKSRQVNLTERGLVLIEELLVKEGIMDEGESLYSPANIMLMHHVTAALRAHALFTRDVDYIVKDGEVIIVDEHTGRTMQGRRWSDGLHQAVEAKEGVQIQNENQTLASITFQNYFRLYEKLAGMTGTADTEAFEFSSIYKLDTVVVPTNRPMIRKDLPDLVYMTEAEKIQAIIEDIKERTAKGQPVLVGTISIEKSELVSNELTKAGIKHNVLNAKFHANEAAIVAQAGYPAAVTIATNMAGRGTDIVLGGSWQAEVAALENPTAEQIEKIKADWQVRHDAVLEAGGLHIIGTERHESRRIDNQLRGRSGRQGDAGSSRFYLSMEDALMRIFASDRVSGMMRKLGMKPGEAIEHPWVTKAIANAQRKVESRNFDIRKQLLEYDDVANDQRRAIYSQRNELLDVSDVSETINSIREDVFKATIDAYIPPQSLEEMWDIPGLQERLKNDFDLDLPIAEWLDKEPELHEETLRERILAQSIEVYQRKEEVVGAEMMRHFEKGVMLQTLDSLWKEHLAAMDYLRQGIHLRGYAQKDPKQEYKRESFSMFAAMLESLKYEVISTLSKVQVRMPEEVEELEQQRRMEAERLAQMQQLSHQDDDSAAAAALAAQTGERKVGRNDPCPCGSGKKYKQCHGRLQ

Going from `CN(C)c1cc2c(nn1)CCN(C(=O)C1CCc3ccccc31)C2` (stereo not drawn) to `Cc1nnc2n1CCN(C(=O)c1cn(-c3ccccc3Cl)nn1)C2`, the Percent Effect rises from -6.92% to -5.44%.

Going from `Cc1cccnc1NC(=O)NC(C)Cn1cccn1` (stereo not drawn) to `O=C(NCCc1ccccn1)NC1CCN(c2ncccn2)CC1`, the Percent Effect rises from -8.41% to -2.63%.

First: O=C(NCCNC(=O)N1CCC(c2ccccc2)C1)C1CC1 (stereo not drawn)
Second: CN(C(=O)NCCCN1CCCC1)C1CCN(c2ccccc2)C1=O (stereo not drawn)
The Percent Effect of the first is lower: -2.18% for the first, 5.28% for the second.

Compared with `COc1ccnc(N2CCN(C(=O)Cc3ccc(C#N)cc3)CC2)n1`, `CC(C)OCC(=O)N1CCCN(Cc2ccc(C#N)cc2)CC1` is higher in Percent Effect: -3.03% for the first, -2.63% for the second.

First: Fc1ccc(CNCC2OCCc3cn(CC4CC4)nc32)cc1 (stereo not drawn)
Second: CC1CCCCN1CCNC(=O)c1ccn(-c2ccc(F)cc2)n1 (stereo not drawn)
The Percent Effect of the first is lower: -3.44% for the first, -2.64% for the second.

Going from `Cc1ccc(NC(=O)N2CCOC(C)C2)cc1Cl` (stereo not drawn) to `CCc1nc(C(=O)N2CCN(C)CC2C)nn1-c1ccccc1Cl` (stereo not drawn), the Percent Effect falls from -0.48% to -3.02%.

Going from `Cc1ccc(CN(Cc2ccccn2)C2CC(C)(C)NC(C)(C)C2)s1` to `CNC(=O)C1Cn2ccnc2C2(CCN(Cc3cccc(C)n3)CC2)O1` (stereo not drawn), the Percent Effect falls from -1.39% to -2.65%.

Compared with `CN(C)c1ncccc1CNC(=O)N1CCCC1CN1CCCCC1` (stereo not drawn), `O=C(CCN1CCCC1C1CCCCC1)N1CCc2sccc2C1` (stereo not drawn) is lower in Percent Effect: -3.1% for the first, -3.42% for the second.

Going from `Cc1nn(CCO)c(C)c1CNC1CCc2c(Cl)cccc21` (stereo not drawn) to `Cc1nn(C)c(C)c1C1CCCN1C(=O)c1cc[nH]n1` (stereo not drawn), the Percent Effect falls from -3.63% to -3.64%.

First: O=C(Cc1ccsc1)N1CCCC(c2n[nH]c3nccnc23)C1 (stereo not drawn)
Second: O=C(c1ccsc1)N1CCc2c(CNc3ncccn3)n[nH]c2C1
The Percent Effect of the first is lower: -5.56% for the first, -4.87% for the second.

Compared with `CN(C)CC(=O)N1CCCC2(CCC(=O)N(CCc3c[nH]cn3)C2)C1` (stereo not drawn), `CCO[C@@H]1CO[C@@]2(CCCN(C(=O)COc3ccccc3OC)C2)C1` is higher in Percent Effect: -1.9% for the first, 2.9% for the second.

Compared with `CCc1n[nH]c(C2CN(C(=O)c3csnn3)CCO2)n1` (stereo not drawn), `CCc1noc(C2CCCCN2C(=O)c2ccoc2C)n1` (stereo not drawn) is higher in Percent Effect: -7.28% for the first, -3.77% for the second.

Going from `COc1cccc(CCNC(=O)CN2CCN(C)CC2C)c1` (stereo not drawn) to `CC(C)OCCN(Cc1cccc(O)c1)C1CCC(O)CC1` (stereo not drawn), the Percent Effect falls from -1.66% to -4.61%.

Compared with `Oc1ccc(N2CCN(Cc3cc4c(cc3Br)OCCO4)CC2)cc1`, `O=C(Cc1ccc2c(c1)OCCO2)NC1CCCC1` is lower in Percent Effect: -0.859% for the first, -5.5% for the second.

Going from `Cc1cnn(CC2CCCN2Cc2cc(=O)n3cccc(C)c3n2)c1` (stereo not drawn) to `Cc1cc2n(n1)CC(CNCc1ccnc(-n3ccnc3C)c1)CN2` (stereo not drawn), the Percent Effect rises from -6.14% to -2.38%.

Going from `CCc1noc(C(C)N2CCN(Cc3nc(C)c(C)o3)CC2)n1` (stereo not drawn) to `CN(Cc1ccc(N2CCCCC2)cc1)Cc1noc(C(C)(C)C)n1`, the Percent Effect rises from -2.85% to -2.34%.

First: CC(C)NC(=O)c1ccc2c(c1)nc1n2CCN(c2ccccc2)C1
Second: CCn1nc(CC(C)C)cc1C(=O)N1CC[C@@H](O)C1
The Percent Effect of the first is higher: -1.74% for the first, -4.98% for the second.

Compared with `CCN(CC)C(=O)CCNc1cncc(-n2nc(C)cc2C)n1`, `CN(Cc1ccc(F)cc1)CC1(O)CCCN(CC(C)(C)C)C1=O` (stereo not drawn) is lower in Percent Effect: -5.54% for the first, -5.95% for the second.

Going from `Cc1ncsc1CN1C[C@H](C(=O)N2CCCO2)[C@@H]2CCO[C@@H]2C1` to `CCS(=O)(=O)N1CCC(c2nnc(CN3CCCC3)n2C2CC2)CC1`, the Percent Effect rises from -2.57% to -1.74%.

For `O=C(c1ccc2c(c1)COC2)N1CCN(CC2CC2)CC1`, the Percent Effect was -2.51%.

Molecular target: T1, Ubiquitin-activating enzyme e1, putative (Leishmania donovani (strain BPK282A1)) (UniProt E9BSI1)
T1 sequence (whole entry): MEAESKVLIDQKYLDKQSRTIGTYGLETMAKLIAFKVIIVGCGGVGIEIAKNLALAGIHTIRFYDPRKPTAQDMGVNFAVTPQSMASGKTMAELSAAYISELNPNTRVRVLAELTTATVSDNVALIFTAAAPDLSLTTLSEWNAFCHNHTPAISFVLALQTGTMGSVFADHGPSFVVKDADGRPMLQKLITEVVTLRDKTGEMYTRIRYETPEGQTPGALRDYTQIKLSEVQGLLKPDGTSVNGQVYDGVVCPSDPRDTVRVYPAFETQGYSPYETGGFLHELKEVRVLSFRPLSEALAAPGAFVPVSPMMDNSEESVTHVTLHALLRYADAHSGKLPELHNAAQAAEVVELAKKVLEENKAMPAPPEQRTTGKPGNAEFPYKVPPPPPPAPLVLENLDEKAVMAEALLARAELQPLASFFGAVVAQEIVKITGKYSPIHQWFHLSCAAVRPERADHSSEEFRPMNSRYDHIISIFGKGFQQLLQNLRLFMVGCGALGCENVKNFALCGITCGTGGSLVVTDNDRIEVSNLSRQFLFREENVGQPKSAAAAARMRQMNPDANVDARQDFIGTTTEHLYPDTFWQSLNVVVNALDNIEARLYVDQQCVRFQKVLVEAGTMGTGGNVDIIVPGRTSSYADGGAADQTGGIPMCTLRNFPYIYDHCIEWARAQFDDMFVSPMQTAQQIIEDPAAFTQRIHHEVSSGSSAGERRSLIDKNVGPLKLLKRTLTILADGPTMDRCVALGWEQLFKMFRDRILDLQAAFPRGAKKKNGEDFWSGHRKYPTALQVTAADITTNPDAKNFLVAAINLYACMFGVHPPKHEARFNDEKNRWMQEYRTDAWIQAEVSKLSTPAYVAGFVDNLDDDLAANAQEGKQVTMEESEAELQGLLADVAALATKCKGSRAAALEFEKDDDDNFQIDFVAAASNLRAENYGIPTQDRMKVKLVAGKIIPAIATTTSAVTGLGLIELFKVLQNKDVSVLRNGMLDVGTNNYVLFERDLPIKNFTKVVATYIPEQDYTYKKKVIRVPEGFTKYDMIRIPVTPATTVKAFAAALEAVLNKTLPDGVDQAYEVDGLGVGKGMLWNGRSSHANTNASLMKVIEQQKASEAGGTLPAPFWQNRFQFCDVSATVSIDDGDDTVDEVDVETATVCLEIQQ
Test: Leishmania donovani Ubiquitin Activating Enzyme (LdE1)
Format: functional
Design: scale not given: direction of the effect not stated beside the values
Conditions: 30 µM

Going from `CN(C)c1cc2c(nn1)CCN(C(=O)C1CCc3ccccc31)C2` (stereo not drawn) to `Cc1nnc2n1CCN(C(=O)c1cn(-c3ccccc3Cl)nn1)C2`, the Percent Effect rises from 5.06% to 8.22%.

Compared with `Cc1cccnc1NC(=O)NC(C)Cn1cccn1` (stereo not drawn), `O=C(NCCc1ccccn1)NC1CCN(c2ncccn2)CC1` is higher in Percent Effect: 10.4% for the first, 16.4% for the second.

First: O=C(NCCNC(=O)N1CCC(c2ccccc2)C1)C1CC1 (stereo not drawn)
Second: CN(C(=O)NCCCN1CCCC1)C1CCN(c2ccccc2)C1=O (stereo not drawn)
The Percent Effect of the first is higher: 18.9% for the first, 15.8% for the second.

Going from `COc1ccnc(N2CCN(C(=O)Cc3ccc(C#N)cc3)CC2)n1` to `CC(C)OCC(=O)N1CCCN(Cc2ccc(C#N)cc2)CC1`, the Percent Effect rises from 13% to 13.2%.

First: Fc1ccc(CNCC2OCCc3cn(CC4CC4)nc32)cc1 (stereo not drawn)
Second: CC1CCCCN1CCNC(=O)c1ccn(-c2ccc(F)cc2)n1 (stereo not drawn)
The Percent Effect of the first is lower: 0% for the first, 18.9% for the second.

Compared with `Cc1ccc(NC(=O)N2CCOC(C)C2)cc1Cl` (stereo not drawn), `CCc1nc(C(=O)N2CCN(C)CC2C)nn1-c1ccccc1Cl` (stereo not drawn) is lower in Percent Effect: 16.4% for the first, 15.8% for the second.

Going from `Cc1ccc(CN(Cc2ccccn2)C2CC(C)(C)NC(C)(C)C2)s1` to `CNC(=O)C1Cn2ccnc2C2(CCN(Cc3cccc(C)n3)CC2)O1` (stereo not drawn), the Percent Effect rises from -4.05% to 2.7%.

First: CN(C)c1ncccc1CNC(=O)N1CCCC1CN1CCCCC1 (stereo not drawn)
Second: O=C(CCN1CCCC1C1CCCCC1)N1CCc2sccc2C1 (stereo not drawn)
The Percent Effect of the first is higher: 23.4% for the first, -48.6% for the second.

First: Cc1nn(CCO)c(C)c1CNC1CCc2c(Cl)cccc21 (stereo not drawn)
Second: Cc1nn(C)c(C)c1C1CCCN1C(=O)c1cc[nH]n1 (stereo not drawn)
The Percent Effect of the first is higher: 8% for the first, 3.8% for the second.

Going from `O=C(Cc1ccsc1)N1CCCC(c2n[nH]c3nccnc23)C1` (stereo not drawn) to `O=C(c1ccsc1)N1CCc2c(CNc3ncccn3)n[nH]c2C1`, the Percent Effect falls from 14.9% to 10.7%.

Going from `CN(C)CC(=O)N1CCCC2(CCC(=O)N(CCc3c[nH]cn3)C2)C1` (stereo not drawn) to `CCO[C@@H]1CO[C@@]2(CCCN(C(=O)COc3ccccc3OC)C2)C1`, the Percent Effect rises from 15.6% to 18.2%.

Compared with `CCc1n[nH]c(C2CN(C(=O)c3csnn3)CCO2)n1` (stereo not drawn), `CCc1noc(C2CCCCN2C(=O)c2ccoc2C)n1` (stereo not drawn) is lower in Percent Effect: 10.4% for the first, 4% for the second.

`COc1cccc(CCNC(=O)CN2CCN(C)CC2C)c1` (stereo not drawn) and `CC(C)OCCN(Cc1cccc(O)c1)C1CCC(O)CC1` (stereo not drawn) are the same in Percent Effect: 0% for the first, 0% for the second.

Compared with `Oc1ccc(N2CCN(Cc3cc4c(cc3Br)OCCO4)CC2)cc1`, `O=C(Cc1ccc2c(c1)OCCO2)NC1CCCC1` is higher in Percent Effect: -9.72% for the first, 18.2% for the second.

First: Cc1cnn(CC2CCCN2Cc2cc(=O)n3cccc(C)c3n2)c1 (stereo not drawn)
Second: Cc1cc2n(n1)CC(CNCc1ccnc(-n3ccnc3C)c1)CN2 (stereo not drawn)
The Percent Effect of the first is lower: 8.11% for the first, 26.3% for the second.

Compared with `CCc1noc(C(C)N2CCN(Cc3nc(C)c(C)o3)CC2)n1` (stereo not drawn), `CN(Cc1ccc(N2CCCCC2)cc1)Cc1noc(C(C)(C)C)n1` is lower in Percent Effect: 0% for the first, -13% for the second.

Going from `CC(C)NC(=O)c1ccc2c(c1)nc1n2CCN(c2ccccc2)C1` to `CCn1nc(CC(C)C)cc1C(=O)N1CC[C@@H](O)C1`, the Percent Effect rises from -17.3% to 18.7%.

Compared with `CCN(CC)C(=O)CCNc1cncc(-n2nc(C)cc2C)n1`, `CN(Cc1ccc(F)cc1)CC1(O)CCCN(CC(C)(C)C)C1=O` (stereo not drawn) is lower in Percent Effect: 5.41% for the first, -1.39% for the second.

Compared with `Cc1ncsc1CN1C[C@H](C(=O)N2CCCO2)[C@@H]2CCO[C@@H]2C1`, `CCS(=O)(=O)N1CCC(c2nnc(CN3CCCC3)n2C2CC2)CC1` is higher in Percent Effect: -8.22% for the first, 8% for the second.

For `O=C(c1ccc2c(c1)COC2)N1CCN(CC2CC2)CC1`, the Percent Effect was 5.06%.
